This passage reports growth results from PubChem BioAssay (NCI).

This is part of a sample that, as a whole, favours compounds with a hit. Of some 83,000 tested, about 20% had one in any assay.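 Interpretation: 100, growth as untreated; towards 0, rising growth inhibition; 0, no net growth; 0 to -100, cell death. Compounds scoring below 10 were considered active.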 Unmarked numbers belong to inactive results. Active and inactive are the calls of the source.

What all share (assay): NCI-60 one-dose screen, 48 h (100 = growth as untreated, 0 = no growth, -100 = all killed)
Details in all cases: 10 µM unless noted

Experiment [1] deals with DU-145 prostate.
The subject of experiment [2] is K-562 leukemia.
The subject of experiment [3] is MALME-3M melanoma.
Experiment [4] has as its system MDA-MB-231 breast.
In experiment [5] the test system is RXF 393 renal.
Experiment [6] deals with SF-268 CNS.
In experiment [7] the test system is SF-295 CNS.
Experiment [8] relates to SF-539 CNS.
Experiment [9] has as its system UACC-257 melanoma.
The subject of experiment [10] is M14 melanoma.
Experiment [11] relates to HCT-15 colon.
The subject of experiment [12] is SNB-75 CNS.
Experiment [13] deals with SNB-19 CNS.
The test system of experiment [14] is U251 CNS.
Experiment [15] concerns PC-3 prostate.
For experiment [16], the system named is SK-MEL-5 melanoma.
In experiment [17] the test system is UACC-62 melanoma.
Experiment [18] has as its system LOX IMVI melanoma.
The test system of experiment [19] is SK-MEL-28 melanoma.
In experiment [20] the test system is HT29 colon.

For the compound `COC(=O)c1ccc(NC(N)=NCC(C)(C)COc2ccc(C(F)(F)F)cc2)nc1`, the growth in experiment [1] was 68.8%; in experiment [2], -31.8% (active); in [3], 82.4%; in [4], 48.8%; in experiment [5] it was 70.7%; in experiment [6], 66.8%. The growth in experiment [7] is 57.1%; in experiment [8], 82.6%; in [9] it was 62.4%; in experiment [10] it was 55.6%; in [11], 18.1%; in [12], 86.8%. Further, the growth is 68.8% in experiment [13]; 40.1% in [14]; 50.9% in experiment [15]; 23.2% in [16]; 65.5% in [17]; 16.5% in experiment [18]. Further, the growth in experiment [19] is 90.1%.
As to `CCCCCCCCCCCCCCCCNc1ccccc1`, the growth in experiment [1] was 107%; in experiment [2] it was 79.8%; in experiment [3], 114%; in [4] it was 104%; in experiment [5], 110%; in [6], 86.6%. For the same compound, the growth in [7] is 102%; in [8], 97.1%; in [9] it was 82.3%; in [10] it was 106%; in experiment [11], 103%; in experiment [12] it was 107%. Further, the growth in [13] is 108%; in experiment [14], 86.2%; in experiment [15], 82%; in [16] it was 104%; in [17] it was 98.8%; in experiment [18] it was 101%. In addition, the growth in experiment [19] is 113%.
In the case of `COC(=O)/C=C/C(=O)c1cc(C)cc(C)c1O`, the growth in [1] is 103%; in experiment [2], 103%; in [3] it was 95.7%; in [4] it was 114%; in experiment [5], 116%; in [6] it was 95.9%. Also, the growth was 93.5% in experiment [7]; 99.5% in experiment [8]; 99.8% in experiment [9]; 102% in experiment [10]; 100% in experiment [11]; 103% in experiment [12]. Also, the growth in experiment [13] is 108%; in [14], 108%; in [15], 102%; in experiment [16] it was 104%; in [17], 106%; in experiment [18], 98.1%. Moreover, the growth in [19] was 102%.
`O=C(Nc1ccc(-n2ccc3c(NC(=O)c4ccccc4)nccc32)cc1)c1cccc(C(F)(F)F)c1`: the growth in experiment [1] is 45.2%; in [2] it was 15.3%; in experiment [3], 44.3%; in [4], 51.4%; in experiment [5] it was -8.11% (active); in experiment [6], 26.9%. For the same compound, the growth is 11.3% in experiment [7]; 16.8% in [8]; 44.4% in experiment [9]; 27.6% in experiment [10]; 14.1% in [11]; 43.9% in experiment [12]. In addition, the growth in experiment [13] is 37.4%; in experiment [14], 17.7%; in experiment [15] it was 40.4%; in experiment [16] it was 16.5%; in experiment [17], 35.4%; in [18] it was 6.29% (active). Moreover, in experiment [19], the growth is 48.1%.
Turning to `CC(C)(C)NCC(O)COc1c(Br)c(Br)c(Br)c2c1OC(C)(C)C2` (stereo not drawn), the growth is -59.5% (active) in experiment [1]; -34.9% (active) in experiment [2]; -82.8% (active) in experiment [3]; -65.6% (active) in experiment [4]; -52.5% (active) in experiment [5]; 4.14% (active) in experiment [6]. The growth in [7] is -63% (active); in experiment [8], -84.5% (active); in [9] it was 107%; in [10], -72.6% (active); in experiment [11], -66.9% (active); in experiment [12], 5.77% (active). In addition, the growth in [13] was -47.2% (active); in experiment [15], -90.2% (active); in experiment [16] it was -97% (active); in experiment [17], -79.8% (active); in experiment [18] it was -90.9% (active); in [19] it was -83.7% (active).
Take `Nc1ncnc2c1c(C(F)(F)F)cn2[C@@H]1O[C@H](CO)[C@@H](O)[C@H]1O`: the growth is 17.9% in experiment [1]; 5.69% (active) in [2]; -16.9% (active) in [3]; 15.7% in experiment [4]; -45.2% (active) in experiment [5]; 7.4% (active) in experiment [6]. Moreover, the growth was 7.79% (active) in experiment [7]; -31.7% (active) in [8]; -5.51% (active) in experiment [9]; 2.76% (active) in experiment [10]; 4.22% (active) in experiment [11]; -35.1% (active) in experiment [12]. The growth is 14.6% in experiment [13]; 3.73% (active) in [14]; -32.1% (active) in experiment [16]; -38.6% (active) in experiment [17]; 6.25% (active) in experiment [18]; 1.5% (active) in [19].
As for `COC(=O)c1ccc2c(c1)Oc1ccc(Cl)cc1-c1cc(C)nn1-2`, the growth in experiment [1] is 82.3%; in experiment [2] it was 89.5%; in [3] it was 80%; in [4], 60.7%; in experiment [5], 91.8%; in experiment [6] it was 80.5%. Besides, the growth in experiment [7] is 24.6%; in experiment [8], 68.4%; in experiment [9], 108%; in [10], 89%; in experiment [11], 91.6%; in experiment [12] it was 63.3%. Also, the growth in experiment [13] is 68.8%; in experiment [14], 19.1%; in experiment [15], 76%; in experiment [16], 86%; in experiment [17], 84.7%; in [18] it was 57.9%. For the same compound, the growth in experiment [19] is 106%.
For the compound `c1ccc(CNCCN(CCNCc2ccccn2)Cc2ccc3ccccc3c2)nc1`, the growth in experiment [1] was 13.7%; in experiment [2] it was -0.99% (active); in experiment [3], 24.6%; in [4], 4.02% (active); in experiment [5], 45.1%; in [6], 19%. Also, the growth in [7] was -35.6% (active); in experiment [8], -34.8% (active); in experiment [9], 31.7%; in [10], -49.4% (active); in experiment [11] it was 1.52% (active); in experiment [12], 21.2%. In addition, the growth in experiment [13] is 18.3%; in experiment [14] it was 3.09% (active); in experiment [17], -23.4% (active); in experiment [18] it was 0.713% (active); in experiment [19], 5% (active).
As to `Cc1ccc2nc(-c3ccc(-n4on4-c4ccc(/C=C/c5ccc(-n6on6-c6ccc(-c7nc8ccc(C)cc8s7)cc6)cc5S(=O)(=O)O)c(S(=O)(=O)O)c4)cc3)sc2c1`, the growth in [1] was 111%; in experiment [2], 99.2%; in experiment [3], 101%; in experiment [4], 133%; in experiment [5], 110%; in experiment [6], 99.8%. Besides, the growth was 110% in experiment [7]; 98.7% in experiment [8]; 110% in [9]; 99.5% in experiment [10]; 109% in [11]; 107% in experiment [12]. Moreover, the growth was 117% in experiment [13]; 115% in [14]; 98% in experiment [15]; 107% in experiment [16]; 105% in experiment [17]; 97% in experiment [18]. In addition, the growth in experiment [19] was 107%.
With `CCCCNc1cc(C(=O)O)cc(S(N)(=O)=O)c1Oc1ccccc1`, the growth was 110% in [1]; 98.2% in experiment [2]; 96.2% in [3]; 122% in experiment [4]; 91.1% in experiment [5]; 105% in [6]. Moreover, the growth in [7] was 102%; in [8], 105%; in [9], 105%; in experiment [10], 109%; in experiment [11], 108%; in experiment [20], 112%. Further, the growth in experiment [12] was 90.4%; in experiment [13], 106%; in [16] it was 95.3%; in [17] it was 101%; in experiment [18] it was 93.5%; in experiment [19] it was 109%.
In the case of `Nc1nc(Cl)cc(NCc2ccc(CNc3cc(Cl)nc(N)n3)cc2)n1`, the growth in experiment [1] was 96.4%; in experiment [2], 47.8%; in experiment [3] it was 182%; in [4], 83.1%; in experiment [5], 90.9%; in experiment [6], 98.2%. Further, the growth in experiment [7] was 105%; in experiment [8], 87.3%; in [9], 96%; in [10], 133%; in experiment [11], 100%; in experiment [12], 78.3%. Also, the growth in experiment [13] is 100%; in [14] it was 98.6%; in experiment [15], 109%; in [16], 58.4%; in experiment [17], 98.3%; in experiment [18], 79.5%. In addition, the growth in experiment [19] was 120%.
For the compound `O=c1c2ccccc2[nH]n1Cc1ccc2c(c1)OCO2`, the growth in [1] was 112%; in experiment [2], 95.9%; in [3] it was 100%; in experiment [4], 114%; in experiment [5], 103%; in [6], 101%. In addition, the growth was 104% in experiment [7]; 98.1% in experiment [8]; 97% in experiment [9]; 104% in experiment [10]; 95.7% in [11]; 101% in experiment [12]. Besides, the growth in [13] was 97%; in [14], 96.2%; in experiment [15], 88.1%; in [16] it was 100%; in experiment [17], 100%; in experiment [18] it was 111%. In addition, in [19], the growth is 106%.
For the compound `c1ccc2c(c1)Oc1cccnc1-n1nccc1-2`, the growth in [1] was 110%; in experiment [2], 104%; in experiment [3], 103%; in [4] it was 93.5%; in [5], 107%; in experiment [6], 102%. In addition, the growth in experiment [7] was 108%; in [8], 106%; in [9] it was 102%; in experiment [10] it was 101%; in experiment [11], 108%; in experiment [12], 88.8%. The growth in [13] is 103%; in [14] it was 100%; in [16], 95.7%; in [17], 84.7%; in experiment [18] it was 96.3%; in experiment [19], 102%.
Consider `O=C(Nc1ccc(-n2cc(-c3ccncc3)c(-c3ccc(O)c(Cl)c3)n2)cc1)Nc1cccc(Cl)c1Cl`, for which the growth is 66.4% in [1]; 39.6% in [2]; 67.4% in [3]; 27% in experiment [4]; -8.38% (active) in [5]; 82% in experiment [6]. The growth is 37.6% in experiment [7]; 18.5% in experiment [8]; 90.7% in experiment [9]; 46.9% in experiment [10]; 43.1% in experiment [11]; 72.5% in experiment [12]. Besides, the growth in experiment [13] is 71.9%; in experiment [14], 39.7%; in [15], 29%; in experiment [16], 31.2%; in experiment [17], 89.5%; in [18] it was 52.8%. In addition, the growth in experiment [19] was 60.3%.
Regarding `COc1ccc(Cl)cc1NC(=O)c1cc2c([nH]1)-c1nc(NC(=O)C(C)C)sc1CC2`, the growth in [1] is 96.2%; in experiment [2] it was 76.4%; in [3] it was 104%; in experiment [4], 113%; in experiment [5], 109%; in experiment [6], 94.9%. For the same compound, the growth in experiment [7] was 101%; in experiment [8], 26%; in experiment [9], 92.7%; in experiment [10] it was 101%; in experiment [11], 95.4%; in experiment [20], 87%. Further, the growth in experiment [12] is 92.2%; in [13], 110%; in experiment [15], 87.6%; in experiment [17], 91.7%; in [18] it was 95%; in experiment [19] it was 112%.
